Screening results (PubChem)
HP1b chromo inh – HTS for Inhibitors of HP1-beta Chromodomain Interactions with Methylated Histone Tails; Potency, µM (highest dose often 114 µM), for inactives: top-dose activity change, negative = inhibition, usual class: inhibitors; AID 540317, 2011; 390,000 tested, 0.56% active; Chromobox protein homolog 1 (Homo sapiens), P83916; AlphaScreen HP1-beta / biotin-H3K9me3 peptide binding; also: nearly all actives have a fitted effect of over 70% in size
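HP1-beta protein (50 nM final) preincubated 30 min at room temperature with biotinylated H3(1-18)K9me3 peptide (50 nM) in PBS pH 7.4, 0.01% Tween-20, then compound added for 30 min. AlphaScreen streptavidin donor/nickel chelate acceptor beads (10 ug/mL final), 30 min dark, luminescence read.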
JMJD2A Tudor – qHTS Assay for Inhibitors of JMJD2A-Tudor Domain. Potency, µM (titrated, usually from 114 µM), for inactives: at the highest dose activity change, negative = inhibition, actives largely listed as inhibitors. Lysine-specific demethylase 4A (Homo sapiens), O75164. 390,000 tested, 4.4% active. AID 504339, 2011. AlphaScreen JMJD2A-Tudor / H3K4me3 peptide binding; also: % is scaled to controls: 0 for no effect and ±100 for the full control effect; nearly all actives have a fitted effect of over 50% in size
BAZ2B block – qHTS Assay for Inhibitors of BAZ2B. Bromodomain adjacent to zinc finger domain protein 2B (Homo sapiens), Q9UIF8. AlphaScreen BAZ2B-H3K14Ac peptide displacement. Potency, µM (highest dose often 114 µM), without a hit: top-dose activity change, negative = inhibition, usual class: inhibitors. 360,000 tested, 4.4% active. AID 504333, 2011; also: % is scaled to controls: 0 for no effect and ±100 for the full control effect; nearly all actives have a fitted effect of over 60% in size
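AlphaScreen displacement of biotin-H3(5-23)K14Ac peptide (50 nM final) from BAZ2B (50 nM final) in PBS pH 7.4, 0.01% Tween-20; complex preformed 30 min RT, then compounds (top 110 uM) 30 min RT, beads 20 min dark.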
GLS inhibitor – qHTS for Inhibitors of Glutaminase (GLS); Glutaminase kidney isoform, mitochondrial (Homo sapiens), O94925; GLS enzymatic activity, qHTS titration; Potency, µM (titrated, usually from 45.5 µM), for the others: top-dose activity change, negative = inhibition, usual class: inhibitors; 410,000 tested, 0.21% active; also: % is scaled to controls: 0 for no effect and ±100 for the full control effect
Target sequence (O94925 whole entry, looked up, canonical isoform): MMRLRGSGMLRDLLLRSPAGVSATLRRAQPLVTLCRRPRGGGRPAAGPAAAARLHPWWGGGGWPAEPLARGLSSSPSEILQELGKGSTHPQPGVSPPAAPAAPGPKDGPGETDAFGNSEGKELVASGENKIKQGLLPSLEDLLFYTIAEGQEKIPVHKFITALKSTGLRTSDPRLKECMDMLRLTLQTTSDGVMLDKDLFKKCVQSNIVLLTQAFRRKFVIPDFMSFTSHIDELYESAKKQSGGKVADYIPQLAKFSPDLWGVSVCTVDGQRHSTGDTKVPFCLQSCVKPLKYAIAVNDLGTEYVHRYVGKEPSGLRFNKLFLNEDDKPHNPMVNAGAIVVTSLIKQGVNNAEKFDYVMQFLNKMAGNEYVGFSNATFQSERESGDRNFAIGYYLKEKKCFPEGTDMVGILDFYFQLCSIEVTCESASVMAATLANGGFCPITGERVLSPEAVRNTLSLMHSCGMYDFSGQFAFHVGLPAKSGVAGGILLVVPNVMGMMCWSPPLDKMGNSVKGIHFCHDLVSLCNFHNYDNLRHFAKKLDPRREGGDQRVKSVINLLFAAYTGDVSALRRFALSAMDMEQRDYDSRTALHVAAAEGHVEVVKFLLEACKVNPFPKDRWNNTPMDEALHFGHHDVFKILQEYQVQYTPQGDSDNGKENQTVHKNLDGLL
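hKGA in 45 mM KH2PO4 pH 8.2, 0.02% Tween-20 with pin-transferred compounds; 1 mM L-glutamine (stock) plus glutamate oxidase/HRP/Amplex Red coupling added. Fluorescence read initially and after 30 min at RT.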
G9a block – qHTS Assay for Inhibitors of Histone Lysine Methyltransferase G9a | Histone-lysine N-methyltransferase EHMT2 (Homo sapiens), Q96KQ7 | G9a H3K9 monomethylation, AlphaScreen, 2 h | Potency, µM (series often up to 102 µM), inactives show top-dose activity, negative = inhibition, most hits filed as inhibitors | 350,000 tested, 8.8% active | AID 504332, 2011; also: % is scaled to controls: 0 for no effect and ±100 for the full control effect; nearly all actives have a fitted effect of over 75% in size
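Quantitative HTS format: methyltransferase activity on a biotin-tagged H3K9 peptide is measured by AlphaScreen, using a rabbit anti-monomethyl-H3K9 antibody with streptavidin donor and anti-IgG acceptor beads. Final levels are 20 nM enzyme, 500 nM peptide, 20 uM SAM; 2 h RT.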
Starred values were filed as active, the others as inactive; ? = inconclusive; . = no result given; [ ] = dose if it differs, or a comment. The list is not random: actives were taken first. Their share in the collection is about 10%. Calls follow the shape of the dose curve; as a rule, active = well fitted curve in the direction sought with a large enough effect; inconclusive = small, poorly fitted or top-dose-only effect, or another doubt; inactive = no such curve, though single readings can be large; an effect the other way counts as inactive or inconclusive. Potency is read from the fitted curve at half-maximal effect.

SMILES	HP1b chromo inh	JMJD2A Tudor	BAZ2B block	GLS inhibitor	G9a block
COc1ccc(C2NC(=O)C(C#N)=C(S)N2c2ccc(C)cc2)cc1OC (stereo not given)	11%	-21%	-31%	21%	45µM*
CC(=O)N1CCN(c2ccc(NCc3ccc4c(c3)OCO4)cc2)CC1	-21%	?	?	51%	?
COc1c(C)cccc1C(=O)Nc1cccc2ccc(C)nc12	110%	64%	76%	2%	89%[59 µM]
CC1=NN(c2ccccc2)C(=O)/C1=C/c1ccc(-c2ccc(C)c(C(=O)O)c2)o1	?	40µM*	.	-2%	.
CC[n+]1c(C=C2C=C(C)OC(C)=C2)sc2ccccc21	33%	-23%	-31%	-18%	-24%
Brc1ccccc1OCCNCc1ccccc1	?	?	50µM*	-8%	7.9µM*
COCc1cc(CN2CCCC(C(=O)Nc3ccc(-c4ccco4)cc3)C2)ccc1OC (stereo not given)	?	?	?	15%	8.9µM*
CN(C)CC/C=C1\c2ccccc2COc2ccc(CC(=O)O)cc21	.	.	.	-10%	23%[59 µM]
CN(c1ccc(F)cc1)S(=O)(=O)c1ccc2[nH]cc(C(=O)O)c(=O)c2c1	29%	-28%	-34%	-6%	?
O=C1NC[C@H](CCCCN2C[C@H](Cc3ccc(O)cc3)N(Cc3ccccc3)C(=O)C2=O)N(CC2CCCCC2)C1=O	.	.	.	6%	.
O=C(c1ccco1)N(Cc1ccc([N+](=O)[O-])cc1)c1ccc(Br)cc1	-20%	-33%[57.1 µM]	?	4%	25%[0.501 µM]
CC(C)(C)c1ccccc1NC(=O)CN1C(=O)NC(Cc2ccccc2)C1=O (stereo not given)	20%	-10%	71µM*	-1%	-4%[0.501 µM]
CCn1c(CCn2ccnc2C)n[nH]c1=S	23%	22µM*	3%	-1%	?
O=C(CN1CCC(Cc2ccccc2)CC1)N1CCc2ccccc2C1	?	?	50µM*	10%	22µM*
CCN1CCN(c2cc(C)c3cc(NC(=S)N4CCOCC4)ccc3n2)CC1	11%[57 µM]	-13%	-25%	42%	40µM*
COc1ccccc1Nc1nc(N)nc(CN2CCN(c3ccccc3)CC2)n1	-1%	56µM*	50µM*	8%	?
Cc1ccc(/C=C/c2onc(C)c2S(=O)(=O)N2CCC(C(=O)NCc3ccc(OC(C)C)cc3)CC2)cc1	39%[57 µM]	-2%	-3%	6%	6%[59 µM]
Cc1ccc(S(=O)(=O)CCCS(=O)(=O)c2ccc(C)cc2)cc1	21%	8%	5%	-1%	12%
Cc1nnc(SCC(=O)Nc2cc(S(=O)(=O)N3CCOCC3)ccc2C)s1	36%	-16%	0%	-5%	-48%
C#CCOCCOCCOCCNc1nc(N2CCN(C(=O)Cn3cc(CCCCN)nn3)CC2)nc(N2CCN(C(=O)[C@H](Cc3ccc(O)cc3)n3cc(CCO)nn3)CC2)n1	37%	-5%	.	7%	.
Cc1cccc(N/N=C/c2ccccc2O)c1	-11%	?	14%	?	1.6µM*
CC[n+]1c(/C=C(/C)SC)sc2ccccc21	42%	-15%	?	-15%	45µM*
CCS(=O)(=O)Nc1ccc(C2=NN(C(=O)c3ccco3)C(c3cccs3)C2)cc1 (stereo not given)	20%	-21%	-21%	-12%	-4%
Cc1ccccc1C(=O)NN1C(=O)CSC1=S	25%	-14%	-2%	-22%	-22%[59 µM]
O=C(CN1CCCCCCC1)N/N=C/c1ccccc1F	-3%	71µM*	56µM*	19%	13µM*
SMILES	HP1b chromo inh	JMJD2A Tudor	BAZ2B block	GLS inhibitor	G9a block
COc1ccc(C(=O)Nc2ccnn2C2CCN(Cc3ccccn3)CC2)cc1	20%	-10%	-25%[57.1 µM]	1%	50µM*
c1ccc(N2CCN(Cc3ccc4c(c3)OCO4)CC2)nc1	?	28µM*	.	-6%	.
COc1ccc(C(CNC(=O)c2cccc(N(C)C)c2)N2CCCC2)cc1 (stereo not given)	-27%	45µM*	50µM*	41%	?
CC(CCO)Nc1nc2c(c(=O)n(C)c(=O)n2C)n1Cc1ccc(Br)cc1 (stereo not given)	25%	-19%	-26%	9%	-10%[59 µM]
CCSc1nnc(NC(=O)c2ccccn2)s1	61%	8.9µM*	6.3µM*	-23%	?
COc1cc2c(cc1OC)/C(=C/C(=O)c1cccc([N+](=O)[O-])c1)NCC2	?	?	-35%	2%	-45%
Cc1ccc(NS(=O)(=O)c2cccc3nsnc23)cc1	16%	-26%	4%	4%	?
N#CCCn1c(=O)c(-c2ccc(F)cc2)nc2cnc(N3CCNCC3)nc21	.	.	.	.	6%[0.501 µM]
O=C1CCN(S(=O)(=O)c2ccc(Cl)cc2)N1	-9%	-7%	4%	-5%	?
Cc1cc(C)n(C(=O)CSc2nc3ccccc3o2)n1	31%	-9%	17%	2%	79µM*
CCOc1ccc(NC(=O)c2c(C)oc3nc(C)nc(N4CCOCC4)c23)cc1	28%	-2%	6%[57.1 µM]	5%	-20%[59 µM]
COc1ccc(C(=O)Nc2ccc(S(=O)(=O)N3CCN(C)CC3)cc2)cc1[N+](=O)[O-]	19%	-7%	-25%	-2%	1%[59 µM]
Cc1cccc(C(=O)OCC(=O)Nc2ccc(N3CCCCC3)cc2)c1O	26%	-7%	-33%	41%	?
COc1ccc([N+](=O)[O-])cc1NC(=S)NC(NC(=O)Cc1ccc(OC)c(OC)c1)C(Cl)(Cl)Cl (stereo not given)	-10%	-22%	3%	1%	-8%
COCc1cc(C)nc2c1C(=O)NC(c1ccc(F)cc1)N2Cc1ccccc1 (stereo not given)	4%	-15%	-8%	-6%	14µM*
CCCc1c(O)nc(SCCN(CC)CC)[nH]c1=O	29%	-22%	-25%	35%	8%[12.7 µM]
COc1cccc(-c2nc(N(C)Cc3ccco3)c3ccccc3n2)c1	.	.	.	.	1%[0.501 µM]
CCN(CC)c1ccc(/C=N/Nc2nc(C)cc(=O)[nH]2)c(O)c1	23%	-22%	-15%	7%	-9%[59 µM]
CCCCCCN1C[C@H](O)[C@@H](n2cc(C3CC3)nn2)C[C@@H]1c1ccccc1	.	.	.	5%	.
COC(=O)c1ccc(NC(=O)CN2CCCN(Cc3ccc(Cl)cc3)S2(=O)=O)cc1	25%	-19%	-13%	-10%	24%[59 µM]
